Measurements from PubChem BioAssay (NCI).
This is part of a sample that, as a whole, favours compounds with a hit. Of some 83,000 tested, about 20% had one in any assay.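 Plates (96-well) were seeded with cells, treated with compound at one concentration, and incubated for 48 hours before percent growth was determined.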 The source made the active and inactive calls. The calls were made as follows: active = growth percent below 10; inactive = the rest.

How the values were obtained:
Assay in all cases: NCI-60 one-dose screen, 48 h (100 = growth as untreated, 0 = no growth, -100 = all killed)
Settings in all cases: 10 µM unless noted
SR leukemia = system: SR leukemia
RPMI-8226 leukemia = system: RPMI-8226 leukemia
OVCAR-8 ovarian = system: OVCAR-8 ovarian
OVCAR-5 ovarian = system: OVCAR-5 ovarian
OVCAR-4 ovarian = system: OVCAR-4 ovarian
SK-OV-3 ovarian = system: SK-OV-3 ovarian
IGROV1 ovarian = system: IGROV1 ovarian
OVCAR-3 ovarian = system: OVCAR-3 ovarian
HS 578T breast = system: HS 578T breast
NCI/ADR-RES ovarian = system: NCI/ADR-RES ovarian
T-47D breast = system: T-47D breast
BT-549 breast = system: BT-549 breast
MDA-MB-435 melanoma = system: MDA-MB-435 melanoma
SW-620 colon = system: SW-620 colon
MCF7 breast = system: MCF7 breast
HCT-116 colon = system: HCT-116 colon
HCC-2998 colon = system: HCC-2998 colon
KM12 colon = system: KM12 colon

Measured: growth

CCOc1c(C#N)c(Nc2ccc(S(N)(=O)=O)cc2)c(C#N)c2nnc(C)n12
inactive: SR leukemia 100% | RPMI-8226 leukemia 107% | OVCAR-8 ovarian 99.4% | OVCAR-5 ovarian 107% | OVCAR-4 ovarian 117% | SK-OV-3 ovarian 102% | IGROV1 ovarian 101% | OVCAR-3 ovarian 114% | HS 578T breast 102% | NCI/ADR-RES ovarian 105% | T-47D breast 104% | BT-549 breast 97.6% | MDA-MB-435 melanoma 108% | SW-620 colon 108% | MCF7 breast 97.2% | HCT-116 colon 116% | HCC-2998 colon 106%

Nc1c(C(=O)c2ccccc2)sc2nc(-c3cnccn3)cc(-c3cccs3)c12
inactive: SR leukemia 105% | RPMI-8226 leukemia 108% | OVCAR-8 ovarian 103% | OVCAR-5 ovarian 103% | OVCAR-4 ovarian 106% | SK-OV-3 ovarian 103% | IGROV1 ovarian 97.4% | OVCAR-3 ovarian 108% | HS 578T breast 98.8% | NCI/ADR-RES ovarian 107% | T-47D breast 98.9% | BT-549 breast 116% | MDA-MB-435 melanoma 98.9% | SW-620 colon 105% | MCF7 breast 90.8% | HCT-116 colon 96.5% | HCC-2998 colon 105% | KM12 colon 102%

ClC(Cl)c1nc(-c2cccs2)n2nc(-c3ccccc3)cc2n1
active: RPMI-8226 leukemia -25.6% | OVCAR-5 ovarian -8.51% | OVCAR-3 ovarian -37.4% | HS 578T breast -21.1% | NCI/ADR-RES ovarian -20.7% | T-47D breast 2.65% | MDA-MB-435 melanoma -9.17% | SW-620 colon -1.61% | MCF7 breast -4.41% | HCT-116 colon -23.7% | HCC-2998 colon -71.3% | KM12 colon -36.4%
inactive: SR leukemia 58.1% | OVCAR-8 ovarian 12% | OVCAR-4 ovarian 10.7% | SK-OV-3 ovarian 20.2% | IGROV1 ovarian 47.2% | BT-549 breast 87.4%

O=C(/C=C/c1cn(-c2ccccc2)nc1-c1ccc(Cl)cc1)c1cc2ccccc2oc1=O
inactive: SR leukemia 45.2% | RPMI-8226 leukemia 70.8% | OVCAR-8 ovarian 52.8% | OVCAR-5 ovarian 98% | OVCAR-4 ovarian 57.2% | SK-OV-3 ovarian 92.7% | IGROV1 ovarian 35.4% | OVCAR-3 ovarian 82.8% | HS 578T breast 66.5% | NCI/ADR-RES ovarian 71.9% | T-47D breast 44.1% | BT-549 breast 92.5% | MDA-MB-435 melanoma 57.6% | SW-620 colon 74% | MCF7 breast 33.9% | HCT-116 colon 25.4% | HCC-2998 colon 102% | KM12 colon 80.3%

Cc1cc2nc(C(Cl)Cl)nc(-c3ccco3)n2n1
inactive: SR leukemia 86.8% | RPMI-8226 leukemia 44.3% | OVCAR-8 ovarian 80.5% | OVCAR-5 ovarian 75.8% | OVCAR-4 ovarian 79.5% | SK-OV-3 ovarian 93.3% | IGROV1 ovarian 91.1% | OVCAR-3 ovarian 22.4% | HS 578T breast 94% | NCI/ADR-RES ovarian 62.6% | T-47D breast 79.2% | BT-549 breast 93.3% | MDA-MB-435 melanoma 89.4% | SW-620 colon 54.1% | MCF7 breast 46% | HCT-116 colon 74% | HCC-2998 colon 58.7% | KM12 colon 25.4%

O=C(COc1ccc(C2SCC(=O)N2c2ccccc2)cc1)c1ccccc1 (configuration not stated)
inactive: SR leukemia 91.5% | RPMI-8226 leukemia 91.9% | OVCAR-8 ovarian 94.1% | OVCAR-5 ovarian 104% | OVCAR-4 ovarian 107% | SK-OV-3 ovarian 111% | IGROV1 ovarian 96.4% | OVCAR-3 ovarian 116% | HS 578T breast 94.1% | NCI/ADR-RES ovarian 96.5% | T-47D breast 81.5% | BT-549 breast 92% | MDA-MB-435 melanoma 103% | SW-620 colon 104% | MCF7 breast 88.3% | HCT-116 colon 94.8% | HCC-2998 colon 102% | KM12 colon 99.4%

O=C(c1cccc(F)c1)n1ccc2cc(NC(=S)Nc3cccnc3)ccc21
inactive: SR leukemia 81.6% | RPMI-8226 leukemia 99.3% | OVCAR-8 ovarian 102% | OVCAR-5 ovarian 101% | OVCAR-4 ovarian 103% | SK-OV-3 ovarian 105% | IGROV1 ovarian 97.4% | OVCAR-3 ovarian 107% | HS 578T breast 94.4% | NCI/ADR-RES ovarian 105% | T-47D breast 93.7% | BT-549 breast 97.6% | MDA-MB-435 melanoma 99% | SW-620 colon 93.8% | MCF7 breast 85.7% | HCT-116 colon 105% | HCC-2998 colon 99.7% | KM12 colon 97.9%

COc1cc(-c2noc(C[C@@H](NC(=O)OCc3ccccc3)C(C)C)n2)cc(OC)c1OC
inactive: SR leukemia 95% | RPMI-8226 leukemia 106% | OVCAR-8 ovarian 100% | OVCAR-5 ovarian 97.3% | OVCAR-4 ovarian 102% | SK-OV-3 ovarian 94.5% | IGROV1 ovarian 99.5% | OVCAR-3 ovarian 110% | HS 578T breast 97.2% | NCI/ADR-RES ovarian 104% | T-47D breast 90.2% | BT-549 breast 105% | MDA-MB-435 melanoma 106% | SW-620 colon 98.5% | MCF7 breast 87.3% | HCT-116 colon 101% | HCC-2998 colon 103% | KM12 colon 105%

O=C1NC(=O)/C(=C/c2ccc(OCc3cc4ccccc4nc3Cl)cc2)S1
inactive: SR leukemia 91% | RPMI-8226 leukemia 78.7% | OVCAR-8 ovarian 99% | OVCAR-5 ovarian 114% | OVCAR-4 ovarian 93.5% | SK-OV-3 ovarian 109% | IGROV1 ovarian 108% | OVCAR-3 ovarian 104% | HS 578T breast 111% | NCI/ADR-RES ovarian 100% | T-47D breast 87.8% | BT-549 breast 123% | MDA-MB-435 melanoma 98.3% | SW-620 colon 104% | MCF7 breast 91.6% | HCT-116 colon 98.1% | HCC-2998 colon 105% | KM12 colon 100%

O=c1[nH]c(CCl)nc2c1cnn2-c1ccccc1
inactive: SR leukemia 87.1% | RPMI-8226 leukemia 82.5% | OVCAR-8 ovarian 104% | OVCAR-5 ovarian 114% | OVCAR-4 ovarian 111% | SK-OV-3 ovarian 122% | IGROV1 ovarian 95.9% | OVCAR-3 ovarian 100% | HS 578T breast 111% | NCI/ADR-RES ovarian 106% | T-47D breast 95.2% | BT-549 breast 94.1% | MDA-MB-435 melanoma 104% | SW-620 colon 102% | MCF7 breast 79.5% | HCT-116 colon 94.9% | HCC-2998 colon 105% | KM12 colon 101%

COc1ccccc1/C=C/C(=O)c1nnn(-c2ccc(C(=O)O)cc2)c1C
inactive: SR leukemia 67% | RPMI-8226 leukemia 90.4% | OVCAR-8 ovarian 91.6% | OVCAR-5 ovarian 113% | OVCAR-4 ovarian 101% | SK-OV-3 ovarian 106% | IGROV1 ovarian 90.4% | OVCAR-3 ovarian 89.2% | HS 578T breast 106% | NCI/ADR-RES ovarian 93.5% | T-47D breast 87.9% | BT-549 breast 96.4% | MDA-MB-435 melanoma 87.8% | SW-620 colon 102% | MCF7 breast 54.2% | HCT-116 colon 68% | HCC-2998 colon 102% | KM12 colon 93.8%

O=C1C[C@@H](c2ccccc2)Oc2c(Cc3ccccc3O)c(O)c(Cc3cc(Cc4cc(Cc5ccccc5O)ccc4O)ccc3O)c(O)c21
inactive: SR leukemia 99.5% | RPMI-8226 leukemia 88% | OVCAR-8 ovarian 97.2% | OVCAR-5 ovarian 107% | OVCAR-4 ovarian 99.6% | SK-OV-3 ovarian 103% | IGROV1 ovarian 82.6% | OVCAR-3 ovarian 96.4% | HS 578T breast 85.4% | NCI/ADR-RES ovarian 106% | T-47D breast 94% | BT-549 breast 104% | MDA-MB-435 melanoma 93.8% | SW-620 colon 99.3% | MCF7 breast 92.2% | HCT-116 colon 96.7% | HCC-2998 colon 106% | KM12 colon 92.8%

CN1CCN(c2ccc3c(C(N)=O)c(NC(=O)c4ccc(C(C)(C)C)cc4)sc3c2)CC1
inactive: SR leukemia 34.7% | RPMI-8226 leukemia 20.1% | OVCAR-8 ovarian 95.4% | OVCAR-5 ovarian 81.1% | OVCAR-4 ovarian 92.3% | SK-OV-3 ovarian 107% | IGROV1 ovarian 90.3% | OVCAR-3 ovarian 79.3% | HS 578T breast 91.2% | NCI/ADR-RES ovarian 85.9% | T-47D breast 92.3% | BT-549 breast 89.9% | MDA-MB-435 melanoma 95.1% | SW-620 colon 43.6% | MCF7 breast 39.7% | HCT-116 colon 37.6% | HCC-2998 colon 96.2% | KM12 colon 81.7%

Oc1ccccc1/C=N/Nc1nc(N/N=C/c2ccccc2O)nc(N2CCOCC2)n1
inactive: SR leukemia 16% | RPMI-8226 leukemia 53.6% | OVCAR-8 ovarian 12.7% | OVCAR-5 ovarian 37% | SK-OV-3 ovarian 11.9% | IGROV1 ovarian 37% | OVCAR-3 ovarian 33.6% | HS 578T breast 47% | NCI/ADR-RES ovarian 22.9% | T-47D breast 46.1% | BT-549 breast 76.3% | MDA-MB-435 melanoma 58.9% | SW-620 colon 38.5% | MCF7 breast 40% | HCT-116 colon 19.2% | HCC-2998 colon 58.9% | KM12 colon 52.7%
active: OVCAR-4 ovarian -11.7%

Cn1c(SC(C(=O)Nc2ccc(F)cc2)c2ccccc2)nc2ccccc2c1=O (configuration not stated)
inactive: SR leukemia 96.9% | RPMI-8226 leukemia 98.4% | OVCAR-8 ovarian 99.7% | OVCAR-5 ovarian 111% | OVCAR-4 ovarian 102% | SK-OV-3 ovarian 109% | IGROV1 ovarian 102% | OVCAR-3 ovarian 114% | HS 578T breast 98.8% | NCI/ADR-RES ovarian 109% | T-47D breast 96% | BT-549 breast 102% | MDA-MB-435 melanoma 101% | SW-620 colon 105% | MCF7 breast 90.9% | HCT-116 colon 95.3% | HCC-2998 colon 98.3% | KM12 colon 112%

CC(c1ccccc1)N1C(=O)/C(=C/c2csc(C#N)n2)SC1=S (configuration not stated)
inactive: SR leukemia 48.9% | RPMI-8226 leukemia 41.8% | OVCAR-8 ovarian 93.4% | OVCAR-5 ovarian 107% | OVCAR-4 ovarian 98.1% | SK-OV-3 ovarian 108% | IGROV1 ovarian 90.9% | OVCAR-3 ovarian 55.5% | HS 578T breast 103% | NCI/ADR-RES ovarian 97.5% | T-47D breast 69.2% | BT-549 breast 90.5% | MDA-MB-435 melanoma 94.4% | SW-620 colon 74.1% | MCF7 breast 36.6% | HCT-116 colon 67.6% | HCC-2998 colon 107% | KM12 colon 103%
